Measured values reported in PubChem BioAssay (NCI).
Where “and” joins values, the source holds several entries; their conditions need not be identical. Identical values can stand only once. Compounds without any hit were thinned out: in the full panel of roughly 79,000, 15% have a hit. Unmarked numbers belong to inactive results. Calls of active or inactive are those of the source. No stated cut-off is given here; in the data, active means growth inhibition above about 70%; inactive means the rest.

What was measured:
[1] = NCI Yeast Anticancer Drug Screen. Data for the rad50 strain (AID 155);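 further: 0% = growth of vehicle-only cultures of the same strain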; conditions: S. cerevisiae rad50 strain growth inhibition, active compounds read high
In short: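 Inhibition values express reduced yeast growth in compound-treated cultures relative to vehicle-treated controls.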

[2] = NCI Yeast Anticancer Drug Screen. Data for the mec2-1 strain (AID 157); conditions: S. cerevisiae mec2-1 strain, active compounds read high
In short: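 Mutant yeast (mec2-1) grown with compound; growth inhibition relative to vehicle control reported.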

[3] = NCI Yeast Anticancer Drug Screen. Data for the sgs1 mgt1 strain (AID 161);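 further: 0% = growth of cultures given vehicle only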; conditions: S. cerevisiae sgs1 mgt1 strain, active compounds read high
In short: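 This yeast growth screen uses a strain with defined DNA-repair lesions; compound-treated growth is compared with vehicle-treated growth.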

[4] = NCI Yeast Anticancer Drug Screen. Data for the cln2 rad14 strain (AID 165);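 further: 0% = growth equal to vehicle treated cultures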; conditions: S. cerevisiae cln2 rad14 strain, active compounds read high
In short: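 Readout is yeast growth inhibition versus vehicle-treated controls, using a strain with cln2 and rad14 alterations exposed to compound.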

[5] = NCI Yeast Anticancer Drug Screen. Data for the bub3 strain (AID 167); conditions: S. cerevisiae bub3 mutant strain, active compounds read high
In short: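 Steps: expose the mutant yeast strain to compound; grow alongside vehicle-treated cultures; measure growth; express inhibition against the vehicle cultures.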

[6] = NCI Yeast Anticancer Drug Screen. Data for the mlh1 rad18 strain (AID 175); conditions: S. cerevisiae mlh1 rad18 strain growth inhibition, active compounds read high
In short: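 Genetically defined yeast (DNA repair-deficient) exposed to compounds; growth inhibition determined relative to vehicle.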

[7] = at 5.0 µM (retest, dose inferred, filed as 0.5)
[8] = at 50.0 µM (retest, dose inferred, filed as 5.0)

SMILES | growth inhibition [1, 7] | growth inhibition [1, 8] | growth inhibition [2, 7] | growth inhibition [2, 8] | growth inhibition [3, 7] | growth inhibition [3, 8] | growth inhibition [4, 7] | growth inhibition [4, 8] | growth inhibition [5, 7] | growth inhibition [5, 8] | growth inhibition [6, 7] | growth inhibition [6, 8] | growth inhibition ([1]; at 50.0 µM) | growth inhibition ([2]; at 50.0 µM) | growth inhibition ([3]; at 50.0 µM) | growth inhibition ([4]; at 50.0 µM) | growth inhibition ([5]; at 50.0 µM) | growth inhibition ([6]; at 50.0 µM)
O=C1c2ccccc2-c2ccc(O)cc21 | 58% | 95% (active) | 17% | 84% (active) | 28% | 93% (active) | 10% | 69% | 10% | 87% (active) | -11% | 90% (active) | – | – | – | – | – | –
CC(=O)O[C@H]1C(=O)[C@@]2(C)C(C(OC(=O)c3ccccc3)[C@]3(O)CC(OC(=O)[C@H](OC(=O)CCC(=O)O)C(NC(=O)c4ccccc4)c4ccccc4)C(C)=C1C3(C)C)C1(OC(C)=O)COC1C[C@@H]2O (stereo partly specified) | – | – | – | – | – | – | – | – | – | – | – | – | 12.9% and 26.6% | 10.1% and 18.2% | -19.2% and -19.7% | -15.8% and -13.2% | -6.95% and -15.3% | –
COc1nc2c(c(=O)n1C)NC(C(O)C(O)CO)C=N2 (stereo unspecified) | – | – | – | – | – | – | – | – | – | – | – | – | -34.7% and -26.7% | -20.6% and -33.5% | -23.8% and -25.8% | -5.05% and 8.25% | -14.8% and -15.7% | -23.4% and -17.4%
Oc1ccc(Cc2cccc(Cl)c2)c(O)c1 | -1% | 92% (active) | -7% | 96% (active) | – | – | 4% | 98% (active) | 0% | 92% (active) | -3% | 90% (active) | – | – | – | – | – | –
CC1CC(=O)C2CC1C2(C)C (stereo unspecified) | – | – | – | – | – | – | – | – | – | – | – | – | 18% and 27.3% | -9.05% and 0.3% | -2.15% and 11.7% | -0.85% and 12.1% | 6% and 14.1% | –
OC1Cc2ccccc2CC1O (stereo unspecified) | – | – | – | – | – | – | – | – | – | – | – | – | -20.1% and -35.1% | -41.4% and -39.9% | -36.5% and -12.3% | -19.6% and -1.5% | -26.1% and -8.8% | –
Nc1cccc2cc(S(=O)(=O)O)ccc12 | – | – | – | – | – | – | – | – | – | – | – | – | 10.6% and -6.9% | 22.9% and -9.85% | -24.9% and -1.25% | -2.75% and -50.2% | -1.65% and -11.9% | –
O=C1Nc2c(cc([N+](=O)[O-])cc2[N+](=O)[O-])C1=O | – | – | – | – | – | – | – | – | – | – | – | – | -8.6% and 3.1% | 7.6% and -0.75% | -5.1% and 2.05% | -0.05% and -12.1% | -2.4% and 3.95% | -1.1% and 2.6%
Cc1ccc2[nH]cc(CC(=O)O)c2c1 | 95% (active) | 99% (active) | 97% (active) | 100% (active) | 99% (active) | 100% (active) | 42% | 99% (active) | 99% (active) | 100% (active) | 85% (active) | 99% (active) | – | – | – | – | – | –
CCCCNC(=O)C(C)O (stereo unspecified) | 5% | 23% | 0% | 3% | 0% | 4% | 5% | 0% | 1% | -2% | 3% | 8% | – | – | – | – | – | –
Cc1cccc(OC(=O)Cc2ccccc2)c1 | – | – | – | – | – | – | – | – | – | – | – | – | -17.1% and -34.1% | -14.6% and -8.2% | -6.1% and -8.35% | -9.45% and -38% | 13.6% and -12.9% | –
CCOC(=O)C(NC(C)=O)C(C)=O (stereo unspecified) | – | – | – | – | – | – | – | – | – | – | – | – | 32.5% and 10.9% | -7% and -5.65% | 13.1% and 8.85% | -4.15% and -11.7% | 1.55% and -3.15% | –
CCCC(=O)c1ccc([N+](=O)[O-])o1 | 13% | 98% (active) | 7% | 99% (active) | 15% | 99% (active) | 4% | 98% (active) | 16% | 100% (active) | 1% | 98% (active) | – | – | – | – | – | –
O=C(/C=C/c1ccccc1)c1ccc(N=Cc2ccccc2)cc1 | -37% | 30% | 6% | 21% | 2% | 68% | 1% | 6% | 7% | 54% | 8% | 38% | – | – | – | – | – | –
CC(C)(N)CCC(=O)O | – | – | – | – | – | – | – | – | – | – | – | – | 10.3% and -0.25% | 20.9% and 3.7% | 12.6% and -1.85% | -3.05% and -7.2% | -28.7% and 11.1% | 6.8% and -3.15%
CC(=O)Nc1ccc(/C=N/NC(=S)NCC(C)C)cc1 | 4% | 10% | 2% | 3% | -1% | 7% | – | – | 5% | 9% | -1% | -4% | – | – | – | – | – | –
OCCNC(c1ccc(Cl)cc1)C(O)c1ccc(Cl)cc1 (stereo unspecified) | 5% | 62% | -3% | 13% | 0% | 77% (active) | – | – | 6% | 55% | -4% | 59% | – | – | – | – | – | –
CCC(=O)c1ccc([N+](=O)[O-])o1 | 12% | 97% (active) | 5% | 99% (active) | 13% | 100% (active) | -6% | 99% (active) | 13% | 100% (active) | 3% | 98% (active) | – | – | – | – | – | –
CN(C)c1cc(N)c(Cc2c(N)cc(N(C)C)cc2Cl)c(Cl)c1 | 5% | 97% (active) | -2% | 97% (active) | -4% | 98% (active) | 8% | 96% (active) | 6% | 97% (active) | 1% | 97% (active) | – | – | – | – | – | –
N#CC(c1ccccc1)C(c1ccccc1)c1ccccc1 (stereo unspecified) | 13% | 67% | 9% | 89% (active) | 9% | 92% (active) | 20% | 55% | 13% | 87% (active) | -24% | 80% (active) | – | – | – | – | – | –
Cc1ccccc1N=NC(C#N)C#N | 82% (active) | 99% (active) | 40% | 100% (active) | 85% (active) | 100% (active) | 39% | 99% (active) | 68% | 100% (active) | 78% (active) | 99% (active) | – | – | – | – | – | –
CCC(CC)(c1ccccc1)C(O)c1ccccc1 (stereo unspecified) | 11% | 94% (active) | -1% | 98% (active) | 6% | 98% (active) | 7% | 95% (active) | 6% | 94% (active) | 2% | 96% (active) | – | – | – | – | – | –
CC1=NN(c2ccc([N+](=O)[O-])cc2)C(=O)C1[N+](=O)[O-] (stereo unspecified) (tested in a mixture with another compound) | – | – | – | – | – | – | – | – | – | – | – | – | 20.1% and 26.6% | 1.95% and 2.9% | 12.3% and 34.4% | 14.8% and 13.1% | -1.75% and -1.25% | 3.35% and 12.8%
CCOS(=O)(=O)CC(C)(C)C | 7% | 92% (active) | 3% | 80% (active) | 8% | 59% | -1% | 13% | 4% | 68% | -21% | 86% (active) | – | – | – | – | – | –
